Assay results reported in PMC5540273 (PLoS ONE, 2017).

Tests used:
Details in all cases: concentration: 1 μM, replicates: in singlicate; n = 1
SRPK2 = test system: SRPK2
SRPK3 = test system: SRPK3
STK16 = test system: STK16
STK33 = test system: STK33
STK35 = test system: STK35
STK36 = test system: STK36
STK39 = test system: STK39
SYK = test system: SYK
SgK110 = test system: SgK110
TAK1 = test system: T1, TAK1
T1 construct: gene MAP3K7
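Further: KINOMEscan kinase panel screen.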

| Compound | %Inh (SRPK2) [%] | %Inh (SRPK3) [%] | %Inh (STK16) [%] | %Inh (STK33) [%] | %Inh (STK35) [%] | %Inh (STK36) [%] | %Inh (STK39) [%] | %Inh (SYK) [%] | %Inh (SgK110) [%] | %Inh (TAK1) [%] |
| --- | --- | --- | --- | --- | --- | --- | --- | --- | --- | --- |
| O=C(Nc1n[nH]c2cc(-c3ccsc3)ccc12)C1CC1 [SB-732932] | 0 | 75 | 23 | 0 | 0 | 2 | 0 | 13 | 0 | 7 |
| CNc1cc(-c2ccc3c(N)n[nH]c3c2)nc(N)n1 [GSK2224810] | 1 | 0 | 19 | 0 | 6 | 0 | 0 | 7 | 0 | 26 |
| Cc1ccc(NC(=O)Nc2ccc(Cl)cc2)cc1-c1ccc(C(=O)Nc2ccncc2)cc1 [GSK1398472] | 0 | 46 | 0 | 0 | 0 | 1 | 0 | 31 | 10 | 0 |
| COC(=O)C(NC(=O)NC1CCN(c2ccnc(Nc3ccc(F)cc3)n2)C1)c1ccccc1 (centres unmarked) [GSK1379712] | 0 | 0 | 0 | 0 | 0 | 29 | 0 | 21 | 19 | 12 |
| CC(=O)c1c(C)c2cnc(Nc3ccc(N4CCNCC4)cn3)nc2n(C2CCCC2)c1=O | 0 | 0 | 0 | 0 | 8 | 0 | 0 | 0 | 0 | 28 |
| Cn1cncc1C(=O)NC1CCN(c2ccnc(Nc3ccc(F)cc3)n2)C1 (centres unmarked) [GSK1379717] | 0 | 0 | 17 | 0 | 0 | 0 | 0 | 5 | 6 | 0 |
| Fc1ccc(-c2nc[nH]c2-c2ccncc2)cc1 [SB-217360] | 0 | 3 | 14 | 1 | 0 | 0 | 0 | 33 | 15 | 0 |
| COc1cc2ncnc(Nc3cccc(Br)c3)c2cc1OC.Cl [GI230329] | 40 | 0 | 0 | 0 | 0 | 0 | 5 | 13 | 17 | 0 |
| COc1cccc(C2=C(Nc3cc(Cl)c(O)c(Cl)c3)C(=O)NC2=O)c1 [SB-390767] | 5 | 24 | 11 | 0 | 0 | 0 | 0 | 0 | 0 | 0 |
| O=c1cc(N2CCOCC2)nc2n(Cc3cccc(Cl)c3Cl)c3ccccc3n12 [GSK2299009] | 0 | 15 | 31 | 18 | 14 | 0 | 0 | 50 | 0 | 0 |
| Nc1cccc(-c2ccc3c(N)n[nH]c3c2)n1 [GSK2192730] | 0 | 0 | 27 | 0 | 0 | 0 | 1 | 0 | 0 | 43 |
| Cc1ccc(NC(=O)c2ccc(Cl)cc2)cc1-c1ccc(C(=O)Nc2ccncc2)cc1 [GSK1398467] | 0 | 0 | 7 | 0 | 0 | 0 | 6 | 3 | 0 | 0 |
| CS(=O)(=O)CCNCc1nc(-c2ccc3ncnc(Nc4ccc(OCc5ccccc5)c(Cl)c4)c3c2)cs1.Cl [GW582764] | 36 | 0 | 0 | 0 | 0 | 0 | 4 | 20 | 0 | 0 |
| COc1ccc(Nc2nccc(N3CCC(NC(=O)C(C)c4ccc(Cl)cc4)C3)n2)cc1 (centres unmarked) [GSK1379735] | 0 | 34 | 0 | 0 | 7 | 1 | 13 | 25 | 0 | 0 |
| COc1ccc2cc(-c3nc(-c4ccccc4C(C)C)[nH]c3-c3ccncc3)ccc2c1 [SB-660566] | 0 | 0 | 9 | 0 | 38 | 41 | 31 | 10 | 0 | 0 |
| CC(=O)c1cccc(NC(=O)NC2CCN(c3ccnc(Nc4ccc(F)cc4)n3)C2)c1 (centres unmarked) [GSK1379710] | 28 | 0 | 1 | 6 | 1 | 0 | 25 | 29 | 0 | 0 |
| CCn1c(-c2c(N)noc2C)nc2cnccc21 [SB-737856] | 0 | 2 | 0 | 0 | 0 | 0 | 6 | 1 | 0 | 0 |
